The campaign covered roughly 5,500 compounds. About 2,000 (36%) were called active. Not shown: some 18% with an inconclusive outcome. No stated cut-off is given here; in the data, active means normalized growth mostly below about 0.91 (no sharp cut-off); inconclusive means no clear call, values can overlap the other calls; inactive means mostly above about 0.92. The list shows a part of the results.
Experiment: chemical genetic growth profiling, strain panel (AID 1159580);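 further: tested at 20 µM; growth read once vehicle control cultures reached saturation at 30 °C; 1 = growth at the plate median or of vehicle wells; lower values mean less growth of the strain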
Conditions: S. cerevisiae deletion strains, growth OD

Measured: normalized growth

COC(=O)C1=C(C)NC(C)=C([N+](=O)[O-])C1c1ccccc1C(F)(F)F (stereo not given)
inactive: locus YAL040C, strain CLN3, hits give low values 0.982 | locus YCL061C, strain MRC1 (second series), hits give low values 1 | locus YER002W, strain NOP16, hits give low values 0.991 | locus YGR078C, strain PAC10, hits give low values 0.94 | locus YNL175C, strain NOP13, hits give low values 0.976 | locus YNL197C, strain WHI3, hits give low values 1.04 | locus YNL224C, strain SQS1, hits give low values 0.987 | locus YNL322C, strain KRE1, hits give low values 1.01 | locus YOR083W, strain WHI5 (second series), hits give low values 1 | locus YPL055C, strain LGE1, hits give low values 1.01

— PubChem BioAssay AID1159580 (chemical genetic matrix, 2015)
